# Source: PubChem
# p53 reactivation: restores transcriptional activity of mutant p53; H1299 p53-A138V BP100-luciferase reporter, luminescence, 24 h; Potency, µM (series often up to 92.2 µM), for the others: at the top dose activity change, positive = activation, actives largely listed as activators; 320,000 compounds, 0.063% hits; also: % of control where 0% means no effect; nearly all actives have a fitted effect of over 45% in size
#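 H1299 (p53-null), stable ts p53-A138V + BP100-Luc; 1000 cells/well, Opti-MEM/10% FBS; cpd 4 pt, 1:5; 24 h, 37 deg C, 5% CO2; detection reagent 10 min RT; luminescence.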
# Rab9 prom act: activates the Rab9 promoter; Huh7 Rab9 promoter-luciferase reporter, luminescence, 24 h; Potency, µM (top dose mostly 9.22 µM), inactives show at the top dose activation, negative = inhibition, most hits filed as activators; 320,000 compounds, 2.8% hits; AID 485297; also: % of control where 0% means no effect; nearly all actives have a fitted effect of over 60% in size
#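 Luciferase signal after 10 min detection reagent at ambient indicates Rab9 promoter upregulation; stably transfected Huh7 cells were treated 24 h with compound in DMSO at 37 °C, 5% CO2.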
# ELG1 genotox: inducers of genotoxicity in HEK293T ELG1-luciferase cells; Potency, µM (titrated, usually from 46 µM), inactives show top-dose activity change, positive = activation, most hits filed as activators; AID 504466; 330,000 compounds, 1.3% hits; HEK293T ELG1-luciferase reporter, luminescence, 16 h; also: % of control where 0% means no effect; nearly all actives have a fitted effect of over 60% in size
#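 ELG1-luciferase HEK293T cells, 2,000/well; compound pinned in; 16 hr, 37 °C, 5% CO2; ONE-Glo, 30 min RT; luminescence on CCD imager.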
# FLuc counter: inhibits or activates purified firefly luciferase, miR-21 counter-screen; 360,000 compounds, 6.9% hits; purified FLuc, Km substrates, luminescence inhibition; P08659; Potency, µM (titrated, usually from 57.5 µM), for the others: at the top dose activity change, negative = inhibition, actives largely listed as inhibitors; AID 588342;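 also: plate controls were vehicle for no effect and reference inhibitor for full effect; nearly all actives have a fitted effect of over 55% in size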
# Target sequence (P08659 whole entry, looked up): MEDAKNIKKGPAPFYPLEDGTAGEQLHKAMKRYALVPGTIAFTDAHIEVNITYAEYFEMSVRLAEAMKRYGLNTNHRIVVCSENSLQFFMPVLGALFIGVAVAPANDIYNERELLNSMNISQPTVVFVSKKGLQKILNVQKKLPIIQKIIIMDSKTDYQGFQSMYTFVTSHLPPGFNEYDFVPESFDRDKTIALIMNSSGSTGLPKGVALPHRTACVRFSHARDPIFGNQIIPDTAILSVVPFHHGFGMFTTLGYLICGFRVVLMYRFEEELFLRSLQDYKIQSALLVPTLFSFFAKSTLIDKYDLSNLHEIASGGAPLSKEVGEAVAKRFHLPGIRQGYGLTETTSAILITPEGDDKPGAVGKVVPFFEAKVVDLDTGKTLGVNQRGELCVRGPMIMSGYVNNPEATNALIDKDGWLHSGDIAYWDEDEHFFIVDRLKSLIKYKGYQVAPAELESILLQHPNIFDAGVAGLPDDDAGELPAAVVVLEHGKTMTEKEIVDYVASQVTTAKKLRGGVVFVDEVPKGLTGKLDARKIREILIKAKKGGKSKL
#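 Biochemical qHTS of compounds, final roughly 60 µM downward over six points, against 10 nM purified firefly luciferase using Km concentrations of substrates (10 uM D-luciferin, 10 uM ATP) in Tris acetate pH 7.5 buffer; luminescence output.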
# SMN2 splice enh: increases expression of the SMN2 splice variant; Potency, µM (titrated, usually from 46.1 µM), without a hit: top-dose activity change, positive = activation, hits mostly activators; HEK293 SMN2-luciferase splicing reporter, luminescence, 30-36 h; 210,000 compounds, 2.8% hits; AID 1458; also: % of control where 0% means no effect; nearly all actives have a fitted effect of over 55% in size
#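 HEK293 cells carry an SMN2 […]–luciferase reporter in which exon 7 inclusion puts luciferase in frame. Cells were plated 10-12 h before compound addition, then incubated 30-36 h at 37C. ONE-Glo luminescence was read; sodium butyrate at 4.5 mM final served as control.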
# NPC1 prom act: activates the NPC1 promoter | AID 485313 | 320,000 compounds, 2.4% hits | Potency, µM (top dose mostly 9.22 µM), without a hit: top-dose activation, hits mostly activators | Huh7 NPC1 promoter luciferase reporter, 24 h; also: % of control where 0% means no effect; nearly all actives have a fitted effect of over 60% in size
#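 In 1536-well qHTS, Huh7 cells harboring an NPC1 promoter–luciferase construct received compound for 24 h; activation was quantified by luminescence following luciferase reagent addition.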
# Numbers without * were called inactive; ? = inconclusive; / = no result shown; [ ] = dose if it differs, or a comment. This is a sample that favours compounds with a hit; in the whole collection about 7.4% have one here. Calls follow the shape of the dose curve; as a rule, active = well fitted curve in the direction sought with a large enough effect; inconclusive = small, poorly fitted or top-dose-only effect, or another doubt; inactive = no such curve, though single readings can be large; an effect the other way counts as inactive or inconclusive. Potency is read from the fitted curve at half-maximal effect.
SMILES,p53 reactivation,Rab9 prom act,ELG1 genotox,FLuc counter,SMN2 splice enh,NPC1 prom act
Oc1[nH]c2ccccc2c1N=Nc1nncc2ccccc12,26%,3.5µM*,7%,7.6µM*,/,?
O=C(Nc1ccccc1C(=O)N/N=C/c1ccco1)c1ccccc1,11%,2%,0%,21µM*,0%,-1%
COc1cccc(C(=O)Nc2ccc(N3CCN(S(C)(=O)=O)CC3)cc2)c1,6%,25%,15%,-18%,16%,29%
CN(C(=O)CSc1ncnc2sc(-c3ccccc3)cc12)C1CCS(=O)(=O)C1 (stereo not given),0%,9%,-6%,17µM*,-47%,-1%
CCN(CC)c1ccc(NC(=O)Cn2c3ncccc3c(=O)n2-c2ccccc2)c(C)c1,/,/,/,-16%,/,/
C(=N\Nc1nc(-c2ccccc2)cs1)/c1cccnc1,7%,2.2µM*,5.2µM*,21µM*,22µM*,3.2µM*
C/C(N)=C(/C#N)C(=O)CSc1nc2ccc(C)cc2[nH]1,?,1.1µM*,?,4.8µM*,10µM*,1.4µM*
Cc1ccc(NC(=O)c2ccc(C)cc2)cc1,?,0.25µM*,?,0.85µM*,/,0.45µM*
Cc1ccc(NC(=O)CC(=O)c2ccccc2)cc1C,?,4µM*,?,15µM*,/,?
O=[N+]([O-])c1ccc2nc(-c3ccc(Cl)cc3)n(OCc3ccccc3)c2c1,?,?,?,12µM*,2%,?
NC(=O)C1CCN(C(=O)COc2ccc3ccccc3c2Br)CC1,-15%,1%,-4%,-19%,/,-1%
Cc1ccc(-c2n[nH]c(Cc3ccccc3)n2)cc1,?,2.5µM*,?,19µM*,/,2.8µM*
COc1ccc(CN(C(=O)c2ccc(OCC(C)C)cc2)C2CCS(=O)(=O)C2)cc1 (stereo not given),/,/,/,-3%,-35%,/
CCOc1ccc(NC(=O)c2c(NC(=O)CNCCN3CCOCC3)sc3c2CCC3)cc1,-12%,-3%,-10%,2%,/,-2%
O=C(N/N=C\c1ccc(Cl)s1)c1ccc(Cn2cccn2)o1,-5%,14%,-1%,?,6%,16%
Cc1[nH]n(-c2ccccc2)c(=O)c1N=Nc1cccc([N+](=O)[O-])c1,18%,19%,0%,13µM*,/,27%
CCCOc1ccc(/C=N/NC(=O)c2ccc(Cn3cc([N+](=O)[O-])cn3)o2)cc1,9%,?,?,2.4µM*,-5%,23%
Nc1nccnc1C(=O)OCC(=O)NNC(=O)c1ccccc1,22%,3%,1%,0%,/,0%
O/N=C/c1ccc2cccc(O)c2n1,4%,-4%,-4%,?,/,1%
CC(NC(=O)/C(=C\c1cccc([N+](=O)[O-])c1)NC(=O)c1ccco1)C(=O)O (stereo not given),-6%,2%,-1%,15µM*,-21%,-1%
N#Cc1ccc(/C=C\c2nccc3c2[nH]c2ccccc23)cc1,17%,11%,6%,?,-13%,?
CCc1ccc2[nH]cc(S(=O)(=O)c3ccc(C(C)C)cc3)c(=O)c2c1,/,/,/,-17%,-13%,/
COc1ccccc1Nc1ncnc2c1nc1n2CCCCC1,/,/,/,-14%,/,/
COc1ccccc1-c1nn2c(-c3ccccc3Cl)nnc2s1,-3%,3%,1%,-2%,-8%,1%
O=C(Nc1ccc2c(c1)OCO2)c1ccc(CO)cc1,?,2.8µM*,?,9.5µM*,/,3.2µM*
SMILES,p53 reactivation,Rab9 prom act,ELG1 genotox,FLuc counter,SMN2 splice enh,NPC1 prom act
O=C(Nc1nnc(C(F)(F)F)s1)c1cccnc1,?,4.5µM*,12%,12µM*,11µM*,?
Cc1ccc(-c2cc(C(=O)NCc3cnn(C)c3C)c3ccccc3n2)cc1C,/,/,/,2.1µM*,?,/
O=C(CSc1nc2ccc(Cl)cc2[nH]1)c1cccs1,13%,28%,16%,13µM*,/,12%
O=C(O)CCC(=O)CCC(=O)c1ccc(Cl)cc1,-2%,-2%,0%,?,-4%,1%
CCOC(=O)c1cnc(SCC(=O)c2ccc3c(c2)OCCO3)nc1N,21%,?,4%,21µM*,14%,0%
Cc1ccc(C)c2nc3sc(C(=O)N4CCOCC4)c(N)c3cc12,19%,?,?,?,/,15%
